Test results published in PubChem BioAssay (Tox21).
Results filed as inconclusive are left out. A number with no mark means an inactive call. Calls of active or inactive are those of the source. The call rests on the fitted dose curve; in most records, active means well fitted cell-killing curve with a large enough effect in the repeat runs; inconclusive means weak or mixed curves, or effect the other way; inactive means flat fitted curve, though single readings scatter.

test: qHTS RealTime-Glo MT Cell Viability Assay in HEK293 cells - 24 hour (AID 1224886); details: RealTime-Glo luminescence; series mostly up to 76.8 µM; activity change, negative = cytotoxicity: at the top concentration; further: nearly all actives have a fitted effect of over 50% in size; on activity change, negative = cytotoxicity: top concentration of the series differs between compounds
Description: National Center for Advancing Translational Sciences [NCATS]
NIH Chemical Genomics Center [NCGC]
U.S. Environmental Protection Agency [EPA]
National Institutes of Environmental Health Sciences [NIEHS]
National Toxicology Program [NTP]
U.S. Food and Drug Administration [FDA]
Measure of cell viability is critical in the cell-base assay. Analysis of cell viability is necessary for the characterization of cell responses to cytotoxic drugs and environmental stress. A RealTime-Glo MT Cell Viability Assay to monitor cell viability in real time of continues cell culture during 40 hours of compound treatment was used to screen Tox21 10K library compounds in Hek293 cells. The RealTime-Glo MT Cell Viability Assay is a nonlytic, homogeneous, bioluminescent method to measure cell viability in real time using a simple, plate-based method. The assay involves adding NanoLuc luciferase and a cell-permeant prosubstrate to cells in culture. Viable cells reduce the proprietary prosubstrate to generate a substrate for NanoLuc luciferase. This substrate diffuses from cells into the surrounding culture medium, where it is rapidly used by the NanoLuc Enzyme to produce a luminescent signal. The signal correlates with the number of viable cells, making the assay well suited for cytotoxicity studies.
Tox21 Assay Protocol Summary:
The mixture of Hek293 cell suspension and reagents were dispensed at 600cells/6 ul/well in 1536-well tissue culture treated black solid bottom plates using a Multidrop dispenser. After the assay plates were incubated at a 37 C/5% CO2 incubator for 5 hours, 23 nL of compounds dissolved in DMSO, positive and negative controls was transferred to the assay plate by a pintool work station. The plates were incubated at 37 C for 40 hours. The luminescence intensity were measured at 0h, 8h, 16h, 24h, 32h and 40h time points using ViewLux plate reader during compound treatment.
On the % scale 0 is the no-effect control and ±100 the full control effect; potency means the concentration at half of the fitted maximal effect.

Row | Structure (SMILES) | activity change, negative = cytotoxicity | Potency
1 | CCC(C)n1c(=O)[nH]c(C)c(Br)c1=O (stereo not given) | -1.17% | 
2 | CC(C(O)c1ccccc1)N(C)C/C=C/c1ccccc1 (stereo not given) | -24.5% [at 35.3 µM] | 
3 | O=C(Oc1ccc(Br)cc1)N1CCN2CCC1CC2 | -0.0209% | 
4 | CNC(=O)Oc1ccc(N(C)C)c(C)c1 | -12.3% | 
5 | C[C@H]1CCC[C@H](O)CCCCCc2cc(O)cc(O)c2C(=O)O1 |  | 34.9 µM (active)
6 | O=C(NCO)NCO | 4.91% | 
7 | CC(C=O)Cc1ccc2c(c1)OCO2 (stereo not given) | -6.88% | 
8 | C=C(C)CN(CC)c1c([N+](=O)[O-])cc(C(F)(F)F)cc1[N+](=O)[O-] | -4% | 
9 | CCCSC(=O)Cl | 9.53% | 
10 | Cc1nnc2n1-c1sc(CCC(=O)N3CCOCC3)cc1C(c1ccccc1Cl)=NC2 | -12.4% [at 35.3 µM] | 
11 | OC(c1ccc(F)cc1)(c1cncnc1)c1ccccc1Cl (stereo not given) | -22.7% | 
12 | CCCCCCBr | 10% | 
13 | CN(C)CCc1ccc(O)cc1 | 10.1% [at 35.3 µM] | 
14 | OCCSCSCCO | 7.91% | 
15 | CC(C)(C)OC(=O)c1ncn2c1[C@@H]1CCCN1C(=O)c1c(Br)cccc1-2 | -22.6% [at 35.3 µM] | 
16 | COC(=O)c1ccccc1S(=O)(=O)NC(=O)N(C)c1nc(C)nc(OC)n1 | 9.38% | 
17 | CCN(CC)CCOC(=O)C(C)(c1ccccc1)c1ccccc1 | -27.2% [at 35.3 µM] | 
18 | CC1CCC(=O)O1 (stereo not given) | -18.5% | 
19 | Fc1cc(Br)ccc1CBr | 6.51% [at 35.3 µM] | 
20 | ClCCOCOCCCl | -7.87% | 

Row | Structure (SMILES) | activity change, negative = cytotoxicity | Potency
21 | C[N+](=O)[O-] | 17% | 
22 | c1ccc(N2CCNCC2)cc1 | 17.5% [at 35.3 µM] | 
23 | CCCCOC(=O)c1ccccc1N | -1.68% | 
24 | NC(=O)O | -0.146% | 
25 | CCCCOC(=O)[C@@H](C)Oc1ccc(Oc2ccc(C#N)cc2F)cc1 |  | 19.4 µM (active)
26 | N#Cc1c(Cl)cccc1Cl | 16.5% | 
27 | Cc1cnc[nH]1 | -0.717% | 
28 | CCCCP(CCCC)CCCC | -3.08% | 
29 | CCCCC(=O)Cl | -0.633% | 
30 | CCN(CC)c1nc(C)cc(OP(=S)(OC)OC)n1 | -5.75% | 
31 | CC1(C)C(=O)NC(=O)NC1=O | -0.0193% | 
32 | CN/C(=N\[N+](=O)[O-])NCC1CCOC1 (stereo not given) | 6.59% | 
33 | COC(C)(C)C | 5.66% | 
34 | O=C(CCN1CC1)OCC(CO)(COC(=O)CCN1CC1)COC(=O)CCN1CC1 | 4.37% | 
35 | ClC(Cl)Br | 8.94% | 
36 | O=C(Nc1ccccc1)c1ccccc1I | -17% | 
37 | ClC(Br)Br | 9.95% | 
38 | CCOP(=S)(OCC)SCSc1ccc(Cl)cc1 | 0.259% | 
39 | COc1cc(OC)nc(NC(=O)NS(=O)(=O)c2ncccc2OCC(F)(F)F)n1 | 0.572% | 
40 | C=CC1CC=CCC1 (stereo not given) | -0.553% | 
